Screens from PubChem BioAssay.
An excerpt weighted towards active compounds, which were near 6.5% of everything screened.
Vaccinia mCherry: vaccinia inhibition (mCherry reporter). Vaccinia virus mCherry reporter infection, fluorescence. Potency, µM (titrated, usually from 36.5 µM), inactives show at the highest dose activity change, negative = inhibition, usual class: inhibitors. 0.63% of 310,000 active; calls by dose curve; tested in A549 cells; note: potency is the fitted concentration of half-maximal effect; nearly all actives have a fitted effect of over 35% in size
Vaccinia Venus: inhibitors of vaccinia virus (Venus reporter); Vaccinia virus Venus reporter expression, fluorescence; Potency, µM (top dose mostly 36.5 µM), for the others: top-dose activity change, negative = inhibition, actives largely listed as inhibitors; 0.46% of 330,000 active; AID 720580; calls by dose curve; tested in A549 cells; note: potency is the fitted concentration of half-maximal effect; nearly all actives have a fitted effect of over 30% in size
Lassa entry inh: blocks Lassa virus binding to or entry into cells. Lassa virus pseudotype entry inhibition, cell reporter. Potency, µM (doses to about 37.9 µM), for the others: at the highest dose activity change, negative = inhibition, usual class: inhibitors. 1.2% of 300,000 active. AID 540256; calls by dose curve; tested in HEK293 cells; note: potency is the fitted concentration of half-maximal effect; nearly all actives have a fitted effect of over 50% in size
FMDV antiviral: antivirals against foot and mouth disease virus. FMDV antiviral cell-based qHTS. Potency, µM (doses to about 57.9 µM), without a hit: at the highest dose activity change, negative = inhibition, most hits filed as inhibitors. 1.2% of 410,000 active; calls by dose curve; tested in HEK293T cells; note: read-out not given here; potency is the fitted concentration of half-maximal effect; nearly all actives have a fitted effect of over 45% in size
MARV entry inh: inhibitors of Marburg virus binding or cell entry; Marburg virus pseudotyped entry inhibition, cell reporter; Potency, µM (series often up to 37.8 µM), for the others: top-dose activity change, negative = inhibition, actives largely listed as inhibitors; 1.8% of 300,000 active; calls by dose curve; tested in HEK293 cells; note: potency is the fitted concentration of half-maximal effect
HCMV antiviral: human cytomegalovirus inhibition | HFF cells, HCMV-luciferase reporter, 72 h; active compounds read low | activity change, negative = inhibition, % at 57.5 µM | 4.5% of 410,000 active; in the data active = activity change below about -60%; inconclusive = no clear call, values can overlap the other calls; inactive = above about -39%
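Compounds were evaluated in HFFs infected with an HCMV luciferase reporter virus (MOI 1 PFU/cell). Luciferase in lysates collected 72 h post infection served as the replication measure.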
An asterisk follows results filed as active; i = inactive; ? = inconclusive; / = no result shown; [ ] = another dose, or the depositor's remark. % is set by controls: 0 for no effect and ±100 for the full control effect.

SMILES	Vaccinia mCherry	Vaccinia Venus	Lassa entry inh	FMDV antiviral	MARV entry inh	HCMV antiviral
O=C(NC1CCS(=O)(=O)C1)Oc1ccc(Cl)cc1 (stereo unspecified)	/	/	-0.2%	-21.9%	2.1%	-106.4*
CC1(C)CC(=O)C(C(C2=C(O)CC(C)(C)CC2=O)c2ccc(Br)s2)C(=O)C1 (stereo unspecified)	-8.2%	-10.6%	12.6µM*	5.62µM*	?	-6.7
COc1ccc(Cl)cc1NC(=O)CSc1c2c(nc3ccccc13)CCC2	-14.4%	-14.1%	3.8%[46.1 µM]	?	-3.7%[46.1 µM]	-69.6*
O=C(Nc1ccc([N+](=O)[O-])cc1)Nc1ccc(OC(F)F)c(Cl)c1	?	8.91µM*	14.6µM*	25.1µM*	?	-101.3*
CC(C)C[C@@H](COCc1ccc(Cl)cc1)N1CCN(C(=O)c2ccc(C(F)(F)F)cc2)CCC1=O	2.4%	-8.7%	/	-20.3%	/	-1.6
C#CCN(C[C@@H]1[C@@H](OC(=O)Nc2cccs2)[C@@H](OC(=O)Nc2cccs2)C[C@H](C(=O)OC)[C@@H]1C(=O)OC)S(=O)(=O)c1ccc(C)cc1	/	/	/	/	/	-8.5
OCCCNCc1cc2ccc(F)cc2nc1N1CCN(c2cccc(Cl)c2)CC1	?	-16.2%	/	0.3%	/	/
CC(C)(C)Nc1nc(Cl)nc(NC(C)(C)C)n1	-7.1%	-17.2%	2.2%	0.0%	?	155.2
CC1(C)CC(=O)C2=C(C1)NC(Nc1nc3ccccc3o1)=NC2c1cccc(F)c1 (stereo unspecified)	19.8%	2.4%	/	/	/	/
CCOC(=O)NNc1ccc2nonc2c1[N+](=O)[O-]	i	-0.5%	?	-25.3%	11.2µM*	/
CSc1ccc(CCNC(=O)c2ccc3c(c2)nc2n3CCCCC2)cc1	-2.1%	-7.2%	-15.3%[46.1 µM]	-27.8%	/	-76.3*
CCc1ccc(-c2nc(-c3ccncc3)no2)cc1	/	?	?	-73.4%	12.6µM*	11.8
O=C(Nc1nc(-c2ccc(-c3ccccc3)cc2)cs1)C1=COCCO1	?	?	-7.6%	-5.2%	?	-64.0*
COc1ccccc1N1CCN(C(=O)CN2C(=O)COc3ccc(S(=O)(=O)N4CCOCC4)cc32)CC1	-11.1%	-5.7%	1.4%[46.1 µM]	10.7%	4.9%[46.1 µM]	0.3
NC[C@H](O)c1cc(O)c(O)cc1F	/	/	/	/	-5.6%	/
CCCOc1ccc(C(=O)C(CN2CCOCC2)c2ccccc2)cc1 (stereo unspecified)	?	?	?	14.1µM*	15.8µM*	-103.9*
CC1=Nc2cc(C(=O)N3CCCC3)ccc2Sc2c(C)ccc(C)c21	/	/	/	0.0%	/	-99.6*
CCOc1ccc(OCC)c(S(=O)(=O)NC2CC(C)(C)NC(C)(C)C2)c1	-20.2%	-16.0%	?	82.9%	?	-15.8
CCOc1ccc(-c2cc(C(=O)NCCOC)[nH]n2)c(C)c1	-7.8%	-2.7%	/	7.9%	/	6.8
COc1ccc(C(=O)CSc2nnc(CNc3nc(-c4ccccc4)cs3)n2C)cc1	/	-25.5%	-28.9%	39.8µM*	?	-10.3
Nc1nc(Nc2ccc(Cl)cc2)nc2ccccc12	?	?	?	-17.0%	?	104.7
COc1ccccc1N1CCN(c2nc(CNC(=O)C3CC34CCCC4)nc3ccccc23)CC1 (stereo unspecified)	-15.1%	-3.3%	/	-7.2%	/	/
CC(NC(=O)CCCn1c(=O)c2cccn2c2cccnc21)c1ccccc1 (stereo unspecified)	-11.3%	-13.1%	-3.7%[46.1 µM]	2.0%	/	-65.0*
Cc1ccc([C@H]2C[C@H](O)[C@@H](n3cc(C4CC4)nn3)CN2Cc2cccs2)cc1	?	11.2µM*	/	34.0%	?	12.9
CC(CNC(=O)Cn1ccc2cc(S(=O)(=O)N3CCCCCC3)ccc21)c1ccccc1 (stereo unspecified)	-22.8%	-17.0%	-11.3%[46.1 µM]	-18.3%	/	-29.4
SMILES	Vaccinia mCherry	Vaccinia Venus	Lassa entry inh	FMDV antiviral	MARV entry inh	HCMV antiviral
C[C@@H]1COc2cc(F)ccc2S(=O)(=O)N1	/	/	-6.9%[46.1 µM]	/	/	/
CCCCc1nn2c(=O)cc(COC(=O)c3ccccc3C)nc2s1	0.0%	0.3%	?	19.4%	/	13.5
FC(F)(F)COc1nc(N2CCOCC2)nc(N(c2ccccc2)c2ccccc2)n1	?	?	?	?	13µM*	-86.3*
CC(C)Oc1cccc(Nc2nccc3c2cc(-c2ccc(C(=O)N(C)C)cc2)n3C)c1	/	/	/	/	/	23.5
Nc1[nH]c(C(=O)c2ccc(Br)cc2)c(-c2ccc(Cl)cc2[N+](=O)[O-])c1C(=O)NCCc1c[nH]c2ccccc12	/	/	/	/	/	9.1
CCOC(=S)SCC(=O)Nc1ncc(C)s1	?	-15.4%	7.1%	25.1µM*	?	0.0
COc1ccc(CNC(=O)C(c2ccncc2)N(C(=O)Cc2cccs2)c2ccccc2)cc1 (stereo unspecified)	i	10.6%	-8.0%	-3.9%	?	1.4
O=C1C2CCCN2C(c2ccccc2F)N1c1ccc(Cl)cc1 (stereo unspecified)	/	/	-17.5%	7.9%	?	-63.8*
CC1(C)CCC(=NNC(N)=S)CC1	11.2µM*	?	-1.7%	-5.5%	?	-0.2
COc1ccc(C(O)c2nc3ccccc3n2C)cc1OC (stereo unspecified)	?	-26.1%	-19.6%	?	?	-88.4*
O=C1c2[nH]nc(-c3ccccc3O)c2C(c2cccc(Br)c2)N1Cc1ccncc1 (stereo unspecified)	?	?	?	9.7%	?	-82.5*
CCCCCCCCCC(=O)N/N=C/c1ccc(C)s1	/	/	9.2µM*	0.0%	?	70.2
C[N+](C)(C)c1ccc(/C=C/c2ccnc3ccccc23)cc1	233.1%	97.3%	/	/	/	/
COc1ccc(-n2c(SCC3OCCO3)nc3c(sc(=S)n3-c3ccccc3)c2=O)cc1OC	-3.3%	-16.2%	-19.4%[46.1 µM]	-14.7%	?	10.6
C=C1C(O)[C@@H]2O[C@]3(CC[C@H](/C=C/C(C)[C@@H]4CC(C)=CC5(O[C@H](C[C@@](C)(O)C(=O)O)CCC5O)O4)O3)CC[C@H]2O[C@@H]1C(O)CC(C)[C@H]1OC2(CCCCO2)CCC1C (stereo partly specified)	-22.8%	0.316µM*	/	1µM*	/	/
O=C(O[C@H]1CC[C@@]23CCCN2C(=O)CCC[C@H]3[C@H]1Cc1ccccc1)N1CCCC1	/	/	/	/	/	-16.3
Cc1cccc(OCCCCCn2ccnc2)c1C	/	/	?	-15.9%	?	-80.8*
OC1(c2cccc(C(F)(F)F)c2)CCN(c2ncnc3c2[nH]c2ccccc23)CC1	?	?	15.5%	28.2µM*	?	-8.7
CC(C)OC(=O)[C@@H]1CC[C@H](C)[C@@H](CCC[C@@H]2CC=C[C@H](CC#N)O2)O1	/	/	/	/	-26.4%[14.2 µM]	/
CCCCC[C@@H](C)N1C[C@H](COCc2ccccc2)Oc2cc(N3CC[C@H](N(C)C)C3)ccc2S1(=O)=O	?	?	/	1.2%	/	-101.2*
C=C1C=C(C)n2ncc(C(=O)Nc3ccccc3C(=O)OC)c2N1	-11.2%	-15.2%	/	/	/	/
CC1(C)Cc2c(sc3ncnc(NNC(=S)NCc4ccccc4)c23)CO1	-10.3%	-29.5%	0.116µM*	-3.9%	?	-5.5
O=C1c2cccc(NCCCNCCO)c2C(=O)c2cccc(NCCCNCCO)c21	?	?	-16.5%[46.1 µM]	0.0%	?	-97.9*
CCCOc1ccc(C2C(=O)N(C3CCC(C)CC3)CC(=O)N2Cc2cccc(OC)c2)cc1OC (stereo unspecified)	-9.7%	-5.6%	18.3%[46.1 µM]	-16.5%	/	10.5
CC1CCCCC1OCCNC(=O)c1ccco1 (stereo unspecified)	/	/	/	/	12.6%[46.1 µM]	/
